Rab9 promoter act: activators of Rab9 promoter | 320,000 compounds, 2.8% hits | Potency, µM (doses to about 9.22 µM), for inactives: top-dose activation, negative = inhibition, actives largely listed as activators | Huh7 Rab9 promoter-luciferase reporter, luminescence, 24 h; note: % of control where 0% means no effect; nearly all actives have a fitted effect of over 60% in size
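Quantitative HTS format; Huh7 Rab9-luciferase reporter cells (1500/well) receive compound 2 h post-plating, incubate 24 h at 37 °C, then get luciferase reagent for 10 min before luminescence reading.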
NPC1 promoter act: activates the NPC1 promoter; 320,000 compounds, 2.4% hits; Potency, µM (titrated, usually from 9.22 µM), for the others: at the top dose activation, hits mostly activators; Huh7 NPC1 promoter luciferase reporter, 24 h; note: % of control where 0% means no effect; nearly all actives have a fitted effect of over 60% in size
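Huh7 cells stably carrying NPC1 promoter–luciferase, plated in Opti-MEM with 10% FBS for 2 h, were exposed to compound in DMSO for 24 h at 37 °C; luciferase reagent was added for 10 min and luminescence read.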
SMN2 splice up: enhancers of SMN2 splice variant expression. HEK293 SMN2-luciferase splicing reporter, luminescence, 30-36 h. Potency, µM (titrated, usually from 46.1 µM), inactives show at the top dose activity change, positive = activation, hits mostly activators. 210,000 compounds, 2.8% hits. AID 1458; note: % of control where 0% means no effect; nearly all actives have a fitted effect of over 55% in size
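qHTS luciferase splicing reporter: luminescence rises when SMN2 exon 7 is included in transfected HEK293 cells. Compound exposure lasted 30-36 h at 37C, with 4.5 mM final sodium butyrate as control, followed by a ONE-Glo read.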
FLuc modulator: firefly luciferase modulation, counter-screen for miR-21 project. P08659. purified FLuc, Km substrates, luminescence inhibition. Potency, µM (titrated, usually from 57.5 µM), for inactives: at the highest dose activity change, negative = inhibition, hits mostly inhibitors. 360,000 compounds, 6.9% hits;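 note: plate controls were vehicle for no effect and reference inhibitor for full effect; nearly all actives have a fitted effect of over 55% in size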
Target sequence (P08659 whole entry, looked up): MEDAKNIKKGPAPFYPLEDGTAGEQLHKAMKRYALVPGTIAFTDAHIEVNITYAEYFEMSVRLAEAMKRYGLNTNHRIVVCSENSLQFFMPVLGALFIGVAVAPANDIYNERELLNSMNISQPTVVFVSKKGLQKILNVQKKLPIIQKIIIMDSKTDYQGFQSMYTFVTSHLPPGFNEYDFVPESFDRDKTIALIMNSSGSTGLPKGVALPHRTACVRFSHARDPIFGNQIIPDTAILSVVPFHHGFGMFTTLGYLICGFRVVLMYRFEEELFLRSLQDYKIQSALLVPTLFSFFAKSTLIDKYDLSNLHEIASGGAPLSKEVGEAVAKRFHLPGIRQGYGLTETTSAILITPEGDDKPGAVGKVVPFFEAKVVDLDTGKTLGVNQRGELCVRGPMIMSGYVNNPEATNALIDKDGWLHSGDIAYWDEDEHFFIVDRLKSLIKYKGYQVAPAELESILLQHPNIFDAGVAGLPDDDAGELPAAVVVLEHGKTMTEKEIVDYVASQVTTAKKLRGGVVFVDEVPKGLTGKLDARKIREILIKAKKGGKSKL
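Biochemical qHTS of compounds, final roughly 60 µM downward over six points, against 10 nM purified firefly luciferase using Km concentrations of substrates (10 uM D-luciferin, 10 uM ATP) in Tris acetate pH 7.5 buffer; luminescence output.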
ELG1 DNA repair: inhibitors of ELG1-dependent DNA repair in HEK293T cells; HEK293T ELG1-luciferase reporter, luminescence, 16 h; DNA damage induced by 5-fluorouridine; 330,000 compounds, 2.3% hits; Potency, µM (top dose mostly 46.1 µM), for inactives: top-dose activity change, negative = inhibition, actives largely listed as inhibitors; AID 504467; note: % is set by controls: 0 for no effect and ±100 for the full control effect; nearly all actives have a fitted effect of over 55% in size
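DMSO vehicle served as the neutral condition. Each well held 2,000 cells given 5-fluorouridine plus compound; after 16 hr at 37 °C/5% CO2, ONE-Glo was added and luciferase measured 30 min later.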
ELG1 genotox: genotoxicity induction in ELG1-luciferase HEK293T cells; HEK293T ELG1-luciferase reporter, luminescence, 16 h; Potency, µM (series often up to 46 µM), for the others: top-dose activity change, positive = activation, actives largely listed as activators; 330,000 compounds, 1.3% hits; AID 504466; note: % of control where 0% means no effect; nearly all actives have a fitted effect of over 60% in size
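Luminescence read-out: rising ELG1-luciferase signal, reflecting elevated ELG1 protein under genetic stress, flags genotoxic compounds. Cells were treated for 16 hr at 37 °C before ONE-Glo detection.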
* = called active by the depositor; ? = inconclusive; · = not tested or not shown; [ ] = another dose, or the depositor's remark. An excerpt weighted towards active compounds, which were near 9.4% of everything screened. Calls come from the whole dose curve; as a rule, active = well fitted curve in the direction sought with a large enough effect; inconclusive = small, poorly fitted or top-dose-only effect, or another doubt; inactive = no such curve, though single readings can be large; an effect the other way counts as inactive or inconclusive. Potency is the fitted concentration of half-maximal effect.

SMILES	Rab9 promoter act	NPC1 promoter act	SMN2 splice up	FLuc modulator	ELG1 DNA repair	ELG1 genotox
Cc1cc(C)c2c(SCc3ccc(Cl)cc3Cl)nc(N)nc2n1	·	·	-1.1%[9.22 µM]	·	·	·
CC(Sc1nnc2ccc3ccccc3n12)C(=O)Nc1ccc(Cl)cc1 (centres undefined)	·	·	·	1.0%	·	·
CN(C)C(=O)c1ccc(-c2nc(N(C)C)c3ccccc3n2)cc1	·	·	24.7%	·	·	·
Cc1ccc(NC(=O)Nc2ccc(Cl)c(Cl)c2)nc1	4.47µM*	?	·	?	?	?
CCn1c(/C=C/c2ccccc2)nc2ccccc21	1.26µM*	2µM*	7.08µM*	0.601µM*	?	?
Cc1nn(-c2ccccc2)c(OC(=O)c2ccc(F)cc2)c1S(=O)(=O)c1ccccc1	·	·	3.2%	?	·	·
Cc1ccc(C(=O)Cn2cnc3ccccc3c2=O)cc1	2.51µM*	?	11.2µM*	21.3µM*	?	?
COc1ccc(-c2oc3ncn4nc(-c5ccccc5Cl)nc4c3c2-c2ccc(OC)cc2)cc1	·	·	5.0%	-0.9%	·	·
CCc1ccc(CNC(=O)CCn2c(=O)c3cccn3c3ccc(F)cc32)cc1	·	·	·	1.2%	·	·
Cc1ccccc1-c1nc2scc(CCNC(=O)c3ccco3)n2n1	·	·	·	-7.0%	·	·
CCOC(=O)Cc1ccc(NC(=O)N2CC(C)Oc3ccc(Cl)cc32)cc1 (centres undefined)	·	·	·	-0.2%	·	·
CC1CCCC(NC(=O)c2ccc3c(c2)OCO3)C1C (centres undefined)	3.55µM*	?	·	12µM*	?	18.3µM*
CCC(C)Nc1nc(-c2c[nH]c3ccccc23)cs1 (centres undefined)	21.7%	15.8%	·	13.5µM*	?	13.2%
O=[N+]([O-])c1cc(-c2nc(-c3ccccc3)no2)ccc1NCc1cccnc1	·	·	·	-10.5%	·	·
COc1ccc([N+](=O)[O-])cc1NCc1ccccc1C	-7.8%	1.9%	12.8%	2.9%	?	9.6%
COc1ccc2c(c1OC)C(=O)N1c3ccccc3COC21 (centres undefined)	1.78µM*	3.55µM*	14.1µM*	3.38µM*	?	?
O=C(O)c1cccc(N2C(=O)c3ccc(Oc4ccc(Cl)cc4)cc3C2=O)c1	5.0%	-3.7%	·	7.57µM*	12.4%	-0.4%
O=C(/C=C/c1ccc(Cl)cc1Cl)N1CCc2ccccc21	0.794µM*	1.58µM*	2.51µM*	0.601µM*	?	6.51µM*
O=C(/C=C/c1ccccc1)OC1CC(O)C2(O)C=CO[C@@H](OC3OC(CO)C(O)C(O)C3O)C12 (some centres undefined)	·	·	6.0%	·	·	·
O=C(NCCCNC(=O)c1ccc(-c2cccc(Cl)c2)o1)c1cnccn1	6.0%	-3.2%	·	-9.2%	?	-4.4%
CCOc1ccc(CN(C)CC(=O)Nc2ccc3c(c2)CCC3)cc1OC	-1.6%	-5.7%	-16.3%	-0.1%	16.4µM*	-9.4%
CCn1c(C)nnc1SCC(=O)Nc1ccc(N2CCOCC2)cc1	4.2%	2.4%	·	?	?	1.0%
N#C/C(C(=O)N1CCCCC1)=C1\Nc2ccccc2S1	2.82µM*	?	17.8µM*	10.7µM*	?	?
CCn1c2ccccc2c2cc(NC(=O)COC(=O)c3cc(OC)c(OC)cc3OC)ccc21	-7.6%	-3.9%	-25.1%	-1.3%	9.2µM*	-3.9%
COc1ccc2oc(=O)c(C(=O)NC3CCCCCC3)cc2c1	-6.4%	25.4%	·	15.1µM*	?	?
SMILES	Rab9 promoter act	NPC1 promoter act	SMN2 splice up	FLuc modulator	ELG1 DNA repair	ELG1 genotox
CC1=CS/C(=C(/C#N)C(=O)N2CCCCC2)N1c1ccccc1	-6.6%	1.1%	15.4%	1.5%	1.7%	-4.3%
Oc1ccc(Oc2ccc3c(C(F)(F)F)cc(C(F)(F)F)nc3n2)cc1	-5.6%	-4.0%	-16.7%	-0.3%	18.4µM*	-11.7%
O=C(NCCNC(=O)c1ccc(-c2ccc(Cl)c(Cl)c2)o1)c1cnccn1	2.0%	8.1%	·	15.1µM*	3.9%	-4.4%
CCOc1ccc(CNC(=O)C2CCN(C3=NS(=O)(=O)C(c4ccc(C)cc4)=C3CC)CC2)cc1	·	·	-36.5%	-13.9%	·	·
COc1ccccc1CC(=O)Nc1ccc2nc(C)sc2c1	21.0%	17.0%	·	16.9µM*	?	?
COc1ccc(-c2nc3sc(CCNC(=O)C(=O)Nc4ccccc4C#N)c(C)n3n2)cc1	·	·	·	2.0%	·	·

Bioassay records: PubChem BioAssay, National Center for Advancing Translational Sciences (NCATS)
